This is a sample that favours compounds with a hit; in the whole collection about 7.3% have one here.
FLuc counter: qHTS profiling assay for firefly luciferase inhibitor/activator using purifed enzyme and Km concentrations of substrates (counterscreen for miR-21 project); purified FLuc, Km substrates, luminescence inhibition; Potency, µM (top dose mostly 57.5 µM), without a hit: at the top dose activity change, negative = inhibition, most hits filed as inhibitors; actives 6.9% (n = 360,000);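 also: plate controls were vehicle for no effect and reference inhibitor for full effect; nearly all actives have a fitted effect of over 55% in size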
Target sequence (P08659 whole entry, looked up): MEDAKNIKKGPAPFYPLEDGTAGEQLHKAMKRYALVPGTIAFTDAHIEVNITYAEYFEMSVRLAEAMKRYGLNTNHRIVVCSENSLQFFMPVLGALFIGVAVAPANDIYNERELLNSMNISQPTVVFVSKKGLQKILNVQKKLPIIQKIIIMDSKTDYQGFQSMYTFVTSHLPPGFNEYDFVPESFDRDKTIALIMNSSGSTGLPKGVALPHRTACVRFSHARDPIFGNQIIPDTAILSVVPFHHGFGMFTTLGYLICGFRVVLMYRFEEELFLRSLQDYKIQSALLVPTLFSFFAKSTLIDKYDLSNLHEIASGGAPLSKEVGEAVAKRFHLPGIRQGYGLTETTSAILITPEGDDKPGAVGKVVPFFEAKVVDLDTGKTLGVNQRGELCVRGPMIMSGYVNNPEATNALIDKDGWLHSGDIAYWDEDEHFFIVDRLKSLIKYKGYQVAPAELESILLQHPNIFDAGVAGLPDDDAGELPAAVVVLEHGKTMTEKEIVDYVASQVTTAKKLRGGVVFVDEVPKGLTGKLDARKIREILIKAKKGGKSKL
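Purified P. pyralis luciferase, 10 nM final, with Km-level 10 uM D-luciferin and 10 uM ATP in 50 mM Tris acetate pH 7.5, 10 mM Mg acetate, 0.01% Tween-20, 0.05% BSA; 6-point qHTS titration about 60 µM downward; luminescence read.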
ELG1 genotox: qHTS screen for small molecules that induce genotoxicity in human embryonic kidney (HEK293T) cells expressing luciferase-tagged ELG1. actives 1.3% (n = 330,000). Potency, µM (titrated, usually from 46 µM), without a hit: at the top dose activity change, positive = activation, actives largely listed as activators. HEK293T ELG1-luciferase reporter, luminescence, 16 h. AID 504466, 2011; also: % of control where 0% means no effect; nearly all actives have a fitted effect of over 60% in size
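HEK293T cells expressing luciferase-tagged ELG1 were exposed to compound or DMSO vehicle for 16 hr at 37 °C and 5% CO2. Luciferase activity was then measured with ONE-Glo after 30 min at room temperature.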
Rab9 prom act: qHTS Assay for Rab9 Promoter Activators. Huh7 Rab9 promoter-luciferase reporter, luminescence, 24 h. Potency, µM (highest dose often 9.22 µM), for the others: at the highest dose activation, negative = inhibition, actives largely listed as activators. actives 2.8% (n = 320,000). AID 485297, 2010; also: % of control where 0% means no effect; nearly all actives have a fitted effect of over 60% in size
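Huh7 cells stably carrying Rab9 promoter–luciferase reporter, plated 1500 cells/well, compound added after 2 h and incubated 24 h at 37 °C; luciferase luminescence then read after 10 min with detection reagent.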
NPC1 promoter act: qHTS Assay for NPC1 Promoter Activators | Huh7 NPC1 promoter luciferase reporter, 24 h | Potency, µM (top dose mostly 9.22 µM), without a hit: top-dose activation, actives largely listed as activators | actives 2.4% (n = 320,000) | AID 485313, 2010; also: % of control where 0% means no effect; nearly all actives have a fitted effect of over 60% in size
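Quantitative HTS used a cell-based reporter: Huh7 cells stably bearing the NPC1 promoter upstream of luciferase were treated with compounds for 24 h, and promoter activation was read as luminescence.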
uPA surface inh: qHTS for Inhibitors of Cell Surface uPA Generation; cell surface uPA generation assay, qHTS; Potency, µM (titrated, usually from 38.3 µM), without a hit: top-dose activity change, negative = inhibition, most hits filed as inhibitors; actives 0.31% (n = 330,000); AID 540303, 2011; active = well fitted inhibition curve with a large enough effect; inconclusive = small, poorly fitted or top-dose-only effect; inactive = no such curve, though single readings can be large or run the other way; tested in mouse RAW 264.7 cells; also: % is scaled to controls: 0 for no effect and ±100 for the full control effect; nearly all actives have a fitted effect of over 55% in size
SMN2 splice up: qHTS Assay for Enhancers of SMN2 Splice Variant Expression. HEK293 SMN2-luciferase splicing reporter, luminescence, 30-36 h. actives 2.8% (n = 210,000). Potency, µM (series often up to 46.1 µM), without a hit: top-dose activity change, positive = activation, actives largely listed as activators; also: % of control where 0% means no effect; nearly all actives have a fitted effect of over 55% in size
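HEK293 cells carry an SMN2 […]–luciferase reporter in which exon 7 inclusion puts luciferase in frame. Cells were plated 10-12 h before compound addition, then incubated 30-36 h at 37C. ONE-Glo luminescence was read; sodium butyrate at 4.5 mM final served as control.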
An asterisk follows results filed as active; u = inconclusive; x = no result given; [ ] = remark or other dose. Unless noted, calls follow the shape of the dose curve; as a rule, active = well fitted curve in the direction sought with a large enough effect; inconclusive = small, poorly fitted or top-dose-only effect, or another doubt; inactive = no such curve, though single readings can be large; an effect the other way counts as inactive or inconclusive. Potency is read from the fitted curve at half-maximal effect.

SMILES	FLuc counter	ELG1 genotox	Rab9 prom act	NPC1 promoter act	uPA surface inh	SMN2 splice up
Cc1noc(C)c1CSc1nc2ccccc2[nH]1	-2%	u	0%	-2%	-4%	6%
O=C(c1ccc(CS(=O)(=O)c2c(Cl)cccc2Cl)o1)N1CCN(c2ccccc2)CC1	-7%	x	x	x	x	-41%
CC(C)COc1ccc(C(=O)Nc2sc3c(c2C(=O)O)CC(C)(C)OC3)cc1	21µM*	-14%	-5%	0%	-11%	x
Cc1nn(-c2ccc3ccccc3c2)c(=O)c2ccccc12	12µM*	u	u	2%	-24%	x
O=C(OC1CCCCC1)c1ccc(NC(=O)c2ccco2)cc1	13µM*	8%	3.5µM*	u	-4%	u
Cc1ccc(NC(=O)N2CCCCCC2)cc1	15µM*	u	u	u	-6%	x
Cc1cc(/C=C(\C#N)C(=O)Nc2ccccc2)c(C)n1-c1cccnc1	1.5µM*	13%	2.8µM*	u	-7%	5.6µM*
COc1ccc(/C=N/Nc2snc(SC)c2C#N)cc1OC	2.1µM*	16%	2.8µM*	2.8µM*	-4%	u
O=C(Nc1cc(F)c(Br)cc1F)c1ccc(Cl)cc1	2.7µM*	u	1.8µM*	2.2µM*	-4%	x
COC(=O)[C@H](Cc1ccccc1)NC(=O)Cn1cnc(C(=O)Nc2ccc(C)c(C)c2)n1	x	6%	x	x	-8%	x
COc1ccc(C)cc1NS(=O)(=O)c1c(C(=O)N2CCCCCC2)c(C)n(C)c1C	-5%	x	x	x	x	x
O=C(Cc1ccccc1)O/N=C1\CCCc2ccccc21	15µM*	2%	0%	-3%	-1%	16%
O=c1cc(-c2ccccc2)[nH]c2nc3ccccc3n12	0.95µM*	2.3µM*	2µM*	3.5µM*	-19%	4µM*
O=C(Nc1ccc(OC(=O)c2ccco2)cc1)c1ccco1	4.8µM*	7%	4%	9%	-3%	17%
CC1CCCCN1Cc1c(O)ccc2c(=O)c(-c3ccc(Cl)cc3)c(C(F)(F)F)oc12 (centres undefined)	-4%	x	x	x	x	-3%
C/C(=N\NC(=O)c1ccncc1)c1cccc(NC(=O)c2ccc(Cl)s2)c1	19µM*	-1%	1%	24%	-7%	x
O=C(NCCc1ccccc1)c1noc2c1CCc1ccccc1-2	-16%	8%	u	17%	x	16%
CC1CCCCC1NC(=O)/C=C/c1nc2ccccc2s1 (centres undefined)	u	3%	4%	27%	-5%	47%
Cc1csc2nc(NC(=O)c3ccccc3)sc(=O)c12	4.3µM*	u	18%	0%	1%	x
Cc1cc(/C=N/NC(=O)c2nn(C)cc2Cl)c(C)n1-c1cccc(Br)c1	24µM*	4%	-5%	-2%	-4%	-20%
O=Cc1c[nH]c2cccc(OCc3ccccc3)c12	11µM*	11%	30%	17%	-7%	x
COCCCNC(=O)NC(CCC(C)C)c1c(-n2cccc2)sc2c1CCN(C)C2 (centres undefined)	1%	x	x	x	x	x
COc1ccc(CCNC(=O)c2cnn(-c3ccc(F)cc3)c2C2CCN(C(=O)OC(C)(C)C)CC2)c(OC)c1	0%	x	x	x	x	x
Cc1ccccc1COc1ccc(-c2nn[nH]n2)cc1	27µM*	9%	21%	4%	-1%	x
CNC(=O)NC(=O)C(C)OC(=O)c1c2c(nc3ccccc13)/C(=C/c1cccs1)CC2 (centres undefined)	6µM*	-17%	-34%	-32%	-1%	u
SMILES	FLuc counter	ELG1 genotox	Rab9 prom act	NPC1 promoter act	uPA surface inh	SMN2 splice up
CN(C)c1ccc(/C=N\NC(=O)c2csnn2)cc1	3.8µM*	u	0.63µM*	0.89µM*	-3%	16µM*
N#Cc1c(NC(=O)CCC(=O)O)ccc2ccccc12	x	x	x	x	x	-4%[9.22 µM]
Fc1ccc(N=C2NN=C(c3cc(F)ccc3F)CS2)cc1	24µM*	-3%	u	11%	-23%	22µM*
CCc1nnc(NC(=O)c2cc3c(s2)CCCCC3)s1	x	x	x	x	1%	x
COc1ccc(-c2cc(C(=O)N3CCCCC3)no2)cc1OC	u	u	u	u	x	14%
O=C1C(C=NCc2cccnc2)=C(O)c2ccccc21	1.9µM*	2.1µM*	u	14%	5%	x
CCN1C(=O)/C(=C\c2cccc(OC(=O)c3ccco3)c2)SC1=S	5%	4%	4%	-6%	-3%	x
O=C(CSc1ncc2c(n1)-c1cc(Cl)ccc1N(Cc1ccccc1)S2(=O)=O)NCCc1ccccc1	1%	x	x	x	x	x
O=C(Nc1ccc(F)cc1)c1ccc2nsnc2c1	13µM*	9%	u	u	-3%	x
O=C(OCC(=O)c1cccs1)c1cccc(C(=O)OCC(=O)c2cccs2)n1	12µM*	-1%	9%	-2%	-4%	2%
C/C(=N/NC(=O)c1cnccn1)c1cccs1	15µM*	u	u	2µM*	-1%	8.9µM*
CN1C(=O)Cc2cc(S(=O)(=O)CCC(=O)Nc3cccc(C(F)(F)F)c3)ccc21	-1%	x	x	x	x	x
Brc1ccc(-c2csc(Nc3nc(-c4ccc(Br)cc4)cs3)n2)cc1	u	-11%	2%	8%	3%	x
O=C(Nc1cccc(C(=O)O)c1)/C(=C\c1ccc2c(c1)OCO2)NC(=O)c1ccc(Br)o1	21µM*	10%	u	u	0%	u
O=C(CC1CCCCC1)NCCOc1ccccc1	-11%	6%	1%	11%	2%	8%
CN1CCN(c2ccc(NC(=O)c3ccc(-c4ccccc4F)o3)cc2)CC1	2.7µM*	u	1µM*	3.2µM*	-8%	x
CCCCN(CC)CCCNC(=O)c1ccc2c(c1)NC(=O)CN2C	2%	x	x	x	x	x
COc1ccc(NC(=O)COc2ccc(C)nc2[N+](=O)[O-])cc1S(N)(=O)=O	-1%	0%	-2%	-1%	6%	x
Cc1sc2ncn(CC(=O)N3CCN(c4ccccc4F)CC3)c(=O)c2c1S(=O)(=O)N1CCN(c2ncccn2)CC1	6%	x	x	x	x	9%
Cn1nnnc1SCC(=O)Nc1nc2c(s1)CCCC2	12µM*	8.2µM*	3.2µM*	u	-2%	x
Oc1ccc(C=Nc2ccccc2-c2nc3ccccc3[nH]2)cc1	27µM*	9%	13%	u	-1%	13µM*
Cc1cccc(CNC(=O)c2ccc3nc(Cc4ccccc4F)oc3c2)n1	27µM*	u	3.5µM*	3.5µM*	4%	x
O=C(NCCN1CCOCC1)c1noc2c1CCc1ccccc1-2	u	16µM*	2µM*	u	x	10µM*
